# Data published in PubChem BioAssay (NCI).
# This is part of a sample that, as a whole, favours compounds with a hit. Of some 79,000 tested, about 15% had one in any assay. Unmarked numbers belong to inactive results. No stated cut-off is given here; in the data, active means growth inhibition above about 70%; inactive means the rest. Where a SMILES comes first, the peptide text is derived from it. [ ]: non-standard residue; d: D form. The star is where a group is joined. Ac5c = NC1(C(=O)O)CCCC1; Cbz = O=C(OCc1ccccc1)*
# Test: NCI Yeast Anticancer Drug Screen. Data for the rad50 strain (AID 155);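 further: 0% = growth of vehicle-only cultures of the same strain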
# Settings: S. cerevisiae rad50 strain growth inhibition; at 50.0 µM; active compounds read high
# In short: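 Inhibition values express reduced yeast growth in compound-treated cultures relative to vehicle-treated controls.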
row,Compound,growth inhibition
1,CC(=O)CC(=O)Nc1cccc(C)c1,-13.9%
2,CCC(C)CN1C(=O)NC(C)(Cc2ccccc2)C1=O (stereo not given),18.6%
3,Cc1ccc(C(=O)Nc2ccc(S(=O)(=O)O)c3cc(S(=O)(=O)O)cc(S(=O)(=O)O)c23)cc1N,-28.1%
4,O=C(O)c1ccncc1C(=O)c1csc2ccccc12,7.9%
5,COc1ccc(/C=C/C(C)=O)c(OC)c1,3%
6,CS1(=O)=NC(=O)C(N2C(=O)c3ccccc3C2=O)CC1 (stereo not given),0.6%
7,BrC1CC2CCCCC2CC1Br (stereo not given),-1.45%
8,Nc1nc(Cl)c2nc(Cl)n(C3OC(CO)C(O)C3O)c2n1 (stereo not given),-7.1%
9,Nc1nc(-c2cc(-c3ccco3)nc(N)n2)cc(-c2ccco2)n1,-8.2%
10,COC(=O)C(/C(=N/NC(N)=O)C(=O)Nc1c(C)cccc1C(C)(C)C)c1nc2ccc(Cl)cc2[nH]c1=O (stereo not given),-3.9%
11,Cc1ccc(Nc2nc(C)c(C(=O)CC(=O)C(=O)Nc3c(C)cccc3C(C)(C)C)s2)cc1,14.2%
12,Clc1nc2ccccc2s1,-32.4%
13,O=C(O)/C(=C(\CO)c1ccccc1)c1ccccc1,7.15%
14,CCCCC(=O)CCC(=O)O,9.7%
15,O=C(O)CSc1ccn(Cc2ccccc2)c1,-8.15%
16,O=C(O)CNC(=O)C1(NC(=O)CNC(=O)OCc2ccccc2)CCCC1 (Cbz-Gly-[Ac5c]-Gly-OH),4.7%
17,O=c1c2ccccc2n2c(-c3ccc(O)cc3)nnc2n1-c1ccccc1,-30.3%
18,COc1ccccc1/C=C1\C(=O)N(C(=O)Cc2ccccc2)N=C1C,-4.4%
19,CCOC(=O)/C(O)=C(/C=N\C(=S)Nc1ccccc1Cl)C(=O)OCC,-44%
20,O=C1CC[C@H](NC(=O)Cc2ccccc2)C(=O)N1,-11.8%

row,Compound,growth inhibition
1,CN(C)C(=S)/N=c1\ss/c(=N\C(=S)N(C)C)n1-c1ccc2c(c1)OCO2,-16.1%
2,COC(=O)C1Cc2ccccc2C1=O (stereo not given),-1.75%
3,CCCCCCSCCO,-13.2%
4,Cc1nc(N=C(N)N)nc2ccccc12,3.4%
5,CCOC(=O)c1[nH]n(-c2ccccc2)c(=O)c1/C=N/C(=S)Nc1c(CC)cccc1CC,-18.1%
6,CC1=C(O[Si](C(C)C)(C(C)C)C(C)C)C2CC1(OS(=O)(=O)C(F)(F)F)[C@H]1C(=O)N(c3ccccc3)C(=O)[C@@H]21 (stereo not given in full),-4.8%
7,CC1SC2(C(=O)Nc3ccccc32)N(c2ccc(Cl)cc2)C1=O (stereo not given),21.6%
8,O=C(NCCN1CCOCC1)c1ccc(C(=O)NCCN2CCOCC2)cc1,35%
9,CC(=O)OCC1OC(OCC(OC(C)=O)C(OC(C)=O)C(OC(C)=O)c2cnn(-c3ccccc3)n2)C(OC(C)=O)C(OC(C)=O)C1OC(C)=O (stereo not given),1.35%
10,Nc1nc(CCC(=O)O)cs1,-6.85%
11,Nc1ncnc2c1ncn2C1CCN(CCO)C1=O (stereo not given),-5.55%
12,COC(=N)c1nnn(-c2ccccc2)n1,-8.6%
13,Cc1ccc(C(=O)Cc2ccccc2)cc1,8.05%
14,CCC1(CC)C(=O)N(C(=O)c2ccc(C)cc2)N(C(=O)c2ccc(C)cc2)C1=O,3.65%
15,O=c1[nH]nc(Cc2ccccc2)n1/N=C\c1ccccc1,-38.6%
16,CCOC(=O)c1c(C)c2c(n1C)CC/C(=C\N1CCN(c3ccccc3)CC1)C2=O,0.6%
17,COc1ccc(NS(=O)(=O)c2ccc(NCc3c4ccccc4nc4ccccc34)cc2)nn1,-13.3%
18,O=C(Nc1ccccc1[N+](=O)[O-])OCc1ccccc1,-10.7%
19,CC1(C)C(N)C(C)(C)C1N (stereo not given),-0.05%
20,O=C1CN(N2CCOCC2)CC(=O)N2CCCCN12,20.9%

# Test: NCI Yeast Anticancer Drug Screen. Data for the mec2-1 strain (AID 157)
# Settings: S. cerevisiae mec2-1 strain, at 50.0 µM, active compounds read high
# In short: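 Readout is yeast growth inhibition, normalised to vehicle-treated controls, in the mec2-1 strain exposed to compound.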
row,Compound,growth inhibition
1,CC(=O)CC(=O)Nc1cccc(C)c1,-15.7%
2,CCC(C)CN1C(=O)NC(C)(Cc2ccccc2)C1=O (stereo not given),1.25%
3,Cc1ccc(C(=O)Nc2ccc(S(=O)(=O)O)c3cc(S(=O)(=O)O)cc(S(=O)(=O)O)c23)cc1N,-7.05%
4,O=C(O)c1ccncc1C(=O)c1csc2ccccc12,14.2%
5,COc1ccc(/C=C/C(C)=O)c(OC)c1,-12.3%
6,CS1(=O)=NC(=O)C(N2C(=O)c3ccccc3C2=O)CC1 (stereo not given),4.9%
7,BrC1CC2CCCCC2CC1Br (stereo not given),22.3%
8,Nc1nc(Cl)c2nc(Cl)n(C3OC(CO)C(O)C3O)c2n1 (stereo not given),1.75%
9,Nc1nc(-c2cc(-c3ccco3)nc(N)n2)cc(-c2ccco2)n1,-13.6%
10,COC(=O)C(/C(=N/NC(N)=O)C(=O)Nc1c(C)cccc1C(C)(C)C)c1nc2ccc(Cl)cc2[nH]c1=O (stereo not given),-15.7%
11,Cc1ccc(Nc2nc(C)c(C(=O)CC(=O)C(=O)Nc3c(C)cccc3C(C)(C)C)s2)cc1,-17.6%
12,Clc1nc2ccccc2s1,-5.2%
13,O=C(O)/C(=C(\CO)c1ccccc1)c1ccccc1,9.25%
14,CCCCC(=O)CCC(=O)O,11.6%
15,O=C(O)CSc1ccn(Cc2ccccc2)c1,-18.5%
16,O=C(O)CNC(=O)C1(NC(=O)CNC(=O)OCc2ccccc2)CCCC1 (Cbz-Gly-[Ac5c]-Gly-OH),20.3%
17,O=c1c2ccccc2n2c(-c3ccc(O)cc3)nnc2n1-c1ccccc1,-17.1%
18,COc1ccccc1/C=C1\C(=O)N(C(=O)Cc2ccccc2)N=C1C,-8.15%
19,CCOC(=O)/C(O)=C(/C=N\C(=S)Nc1ccccc1Cl)C(=O)OCC,-55.3%
20,O=C1CC[C@H](NC(=O)Cc2ccccc2)C(=O)N1,-6.55%

row,Compound,growth inhibition
1,CN(C)C(=S)/N=c1\ss/c(=N\C(=S)N(C)C)n1-c1ccc2c(c1)OCO2,-4.1%
2,COC(=O)C1Cc2ccccc2C1=O (stereo not given),-13.2%
3,CCCCCCSCCO,-35%
4,Cc1nc(N=C(N)N)nc2ccccc12,-8.45%
5,CCOC(=O)c1[nH]n(-c2ccccc2)c(=O)c1/C=N/C(=S)Nc1c(CC)cccc1CC,-29.2%
6,CC1=C(O[Si](C(C)C)(C(C)C)C(C)C)C2CC1(OS(=O)(=O)C(F)(F)F)[C@H]1C(=O)N(c3ccccc3)C(=O)[C@@H]21 (stereo not given in full),-11.4%
7,CC1SC2(C(=O)Nc3ccccc32)N(c2ccc(Cl)cc2)C1=O (stereo not given),10.3%
8,O=C(NCCN1CCOCC1)c1ccc(C(=O)NCCN2CCOCC2)cc1,22.9%
9,CC(=O)OCC1OC(OCC(OC(C)=O)C(OC(C)=O)C(OC(C)=O)c2cnn(-c3ccccc3)n2)C(OC(C)=O)C(OC(C)=O)C1OC(C)=O (stereo not given),0.2%
10,Nc1nc(CCC(=O)O)cs1,-14.4%
11,Nc1ncnc2c1ncn2C1CCN(CCO)C1=O (stereo not given),-5.55%
12,COC(=N)c1nnn(-c2ccccc2)n1,-8%
13,Cc1ccc(C(=O)Cc2ccccc2)cc1,6.15%
14,CCC1(CC)C(=O)N(C(=O)c2ccc(C)cc2)N(C(=O)c2ccc(C)cc2)C1=O,-6.1%
15,O=c1[nH]nc(Cc2ccccc2)n1/N=C\c1ccccc1,-20.6%
16,CCOC(=O)c1c(C)c2c(n1C)CC/C(=C\N1CCN(c3ccccc3)CC1)C2=O,-1.55%
17,COc1ccc(NS(=O)(=O)c2ccc(NCc3c4ccccc4nc4ccccc34)cc2)nn1,8.2%
18,O=C(Nc1ccccc1[N+](=O)[O-])OCc1ccccc1,10.4%
19,CC1(C)C(N)C(C)(C)C1N (stereo not given),-14.5%
20,O=C1CN(N2CCOCC2)CC(=O)N2CCCCN12,1.25%
